PubChem BioAssay AID651821 (The Scripps Research Institute Molecular Screening Center, 2012)
Screen size: about 370,000 compounds; about 4,700 (1.3%) were called active. Many of the other results were omitted from the sample, so actives are more common in it than they were. Values without a mark were called inactive.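 How the source made its calls: active means inhibition above the plate cutoff, the mean of all test compounds on that plate plus 3 SD (cut at about 35% in these data); inactive means the rest.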

Test: binders of r(CAG) RNA repeats, primary screen, biochemical, fluorescence (AID 651821);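 further: 0% = DMSO alone and 100% = 100 µM mitoxantrone as full dye displacement; higher means more dye released from RNA so lower well fluorescence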
Conditions: r(CAG) RNA repeat, TO-PRO-1 dye displacement fluorescence; at 3 µM; hits give high values

Row | Compound | inhibition
1 | C#CCNC(=O)C[C@H]1C[C@@]2(C(=O)OC)C(=C[C@H](C(C)C)O[C@@H]2C2CC2)N(Cc2ccco2)C1=O | -0.82%
2 | O=c1oc2ccccc2cc1-c1csc(Nc2ccc(O)cc2)n1 | 38.9% (active)
3 | O=S1(=O)c2ccc(N3CCN(Cc4ccccc4F)CC3)cc2Oc2ccccc2CN1Cc1cn(Cc2ccc(Cl)cc2)nn1 | 12.5%
4 | COc1cc(C)c(C)cc1S(=O)(=O)N1CCCc2ccccc21 | -3.84%
5 | O=S(=O)(Nc1ccc2ccccc2c1)N1CCCCC1 | 4.05%
6 | O=C(COC(=O)c1ccc(NS(=O)(=O)c2cccs2)cc1O)Nc1ccc(F)cc1 | 43.1% (active)
7 | CC(C)(C)c1ccc(S(=O)(=O)NCC2CCN(C(=O)C(=O)c3cc4ccccc4o3)CC2)cc1 | 9.84%
8 | C[C@@H]1COc2cccc(N3CCCC3)c2S(=O)(=O)N1C | 1%
9 | O=C(Nc1ccc(F)cc1)N1CCCC(c2nc3c(nnn3Cc3ccccc3Cl)c(=O)[nH]2)C1 (centres undefined) | 0.69%
10 | COc1cc(NC(=O)COc2ccccc2Cl)ccc1NC(=O)C(C)C | -5.61%
11 | c1ccc(Cc2c(-c3ccco3)nc3c4ccccc4ccn23)cc1 | 13.8%
12 | CNS(=O)(=O)c1ccc(NC(=O)C2CC(=O)N(c3ccc(Cl)cc3)C2)cc1 (centres undefined) | 6.47%
13 | CCc1cc(-c2nnc(SCC(=O)NC3CC3)n2C)cs1 | -0.55%
14 | COC(=O)[C@]12C[C@H](CC(=O)NCc3ccccc3)C(=O)N(CCc3ccc(OC)c(OC)c3)C1=C[C@H](C(C)(C)C)O[C@@H]2C | -2.21%
15 | CC(CCN1CCC(C(O)(c2ccccc2)c2ccccc2)CC1)Oc1ccc([N+](=O)[O-])cc1Cl (centres undefined) | 2.17%
16 | CCn1c2ccccc2c2cc(NC(=O)CSc3nnc(-c4ccccc4)n3-c3ccc(C)cc3)ccc21 | 11.4%
17 | O=C(/C=C/c1cn(-c2ccccc2)nc1-c1ccc2c(c1)OCCO2)NCCCN1CCOCC1 | -0.21%
18 | COC(=O)[C@]12C[C@H](CC(=O)N3CCOCC3)C(=O)N(Cc3ccc(Cl)cc3Cl)C1=C[C@H](C(C)C)O[C@@H]2C1CC1 | 4.69%
19 | CCOC(=O)c1cc2cc(-c3c(C(=O)OCC)oc4cc(O)cc(O)c4c3=O)ccc2o1 | 42.5% (active)
20 | COc1ccc(S(=O)(=O)Nc2ccc3c(c2)C(=O)N([C@H](C)CO)C[C@H](C)[C@@H](CN(C)C)OCCCC[C@H](C)O3)cc1 | 8.48%

Row | Compound | inhibition
21 | COc1cc(SC#N)ccc1N=Cc1c(C)[nH]n(-c2ccc(C)cc2)c1=O | 6.39%
22 | COc1ccc(S(=O)(=O)Nc2cc(C)on2)cc1NC(C)=O | 3.85%
23 | O=C(N/N=C/c1c(Cl)[nH]c2ccccc12)c1sc2ccccc2c1Cl | 35.6% (active)
24 | CCCCc1ccc(S(=O)(=O)NC(=O)C2(C)CCN2C(=O)c2ccccc2)cc1 (centres undefined) | 32.5%
25 | CCOc1ccc(-c2n[nH]c(=S)n2/N=C/c2cc3c(cc2[N+](=O)[O-])OCO3)cc1 | 4.13%
26 | Cc1nc2ccc(C(=O)N3CCN(C(=O)C(C)(C)C)CC3)cc2n1C1CCCC1 | 0.89%
27 | Cc1cc(Br)cn2c(Cc3ccccc3C(F)(F)F)c(-c3ccc(Cl)cc3)nc12 | 11.8%
28 | CCOc1ccc2sc(NS(=O)(=O)c3ccc(N)cc3)nc2c1 | 9.5%
29 | O=C(CSCc1ccc([N+](=O)[O-])cc1)Nc1cccc(C(=O)Nc2ccccc2C(=O)O)c1 | 67.2% (active)
30 | C=CS(=O)(=O)N(Cc1nnn(Cc2ccccc2)c1Br)[C@H](C(=O)OC)C(C)C | -1.47%
31 | O=C(COC(=O)c1cc([N+](=O)[O-])ccc1NCc1ccccc1)NC1CCCCC1 | -1.88%
32 | CCOc1ccc(-n2c(SCC(=O)Nc3cc(C(=O)O)ccc3Cl)nc3ccccc3c2=O)cc1 | 46.3% (active)
33 | CCN1N=C(c2ccccc2)CCC1=O | -0.41%
34 | COCCN(Cc1ccccc1)C(=O)Cc1ccc(S(=O)(=O)N2CCOCC2)s1 | 0.74%
35 | Cc1ccc(S(=O)(=O)N/N=C(\c2ccccc2)C2CC2)cc1 | -0.89%
36 | Cc1cc(/C=N/Nc2ccc([N+](=O)[O-])cn2)c(C)n1-c1cccc(C(=O)O)c1 | 47.8% (active)
37 | C/C=C/C(=O)OCC(=O)Nc1ccc(F)cc1Cl | 4.85%
38 | C=C1c2c(Cl)ccc(O)c2C(O)=C2C(=O)[C@]3(O)C(O)=C(C(N)=O)C(=O)[C@@H](N(C)C)[C@@H]3[C@@H](O)C12 (some centres undefined) | 87.2% (active)
39 | O=C(CCl)NC1CCCCN(Cc2cccc(C(F)(F)F)c2)C1=O (centres undefined) | 1.48%
40 | COc1cc(OC)c(C(=O)NNC(=O)c2ccc(NS(=O)(=O)c3cccs3)cc2)cc1OC | 8.73%

Row | Compound | inhibition
41 | N#Cc1ccccc1CN1C(=O)S/C(=C/c2cccn2-c2cccc(C(=O)O)c2)C1=O | 58.4% (active)
42 | Cc1cc(C)cc(OCC(=O)NCc2cc(C)nc3ccccc23)c1 | -3.64%
43 | O=C(CSc1nc2ccccc2s1)NN=Cc1ccc(O)cc1O | 11%
44 | O=C(Nc1cccc(Cl)c1)Nc1ccccc1NS(=O)(=O)c1cccs1 | 48.5% (active)
45 | CCN1C(=O)[C@@H]2[C@@H]3CN(S(=O)(=O)c4ccccc4C)[C@@H](c4ccc(Cl)cc4)[C@@H]3C(=O)C[C@@H]2C1=O | 8.04%
46 | CCOC(=O)Cn1c2c(n(-c3ccc(F)cc3)c1=O)C=C(c1ccccc1)[C@@H](C)C(C(=O)N(C)C1CCCCC1)=C2 | 7.36%
47 | COc1ccc(NC(=O)CSCc2ccc([N+](=O)[O-])cc2)cc1OC | -1.63%
48 | COc1ccc(C(C(=O)NCc2ccccc2)n2c(=O)c(-c3ccccc3)nc3ccccc32)cc1 (centres undefined) | 7.82%
49 | O=S(=O)(c1cccs1)N1CCCc2nc(-c3ccc(Br)cc3)ccc21 | 4.14%
50 | CC(C)OC(=O)c1ccc(COc2ccc3ccc(=O)oc3c2)o1 | -0.52%
51 | CSc1ccc(/C=N/N2CCN(Cc3ccccc3Cl)CC2)cc1 | -3.03%
52 | CC1=C(C(=O)N(C)C)C(c2ccccc2OC(F)F)NC(=O)N1 (centres undefined) | -5.88%
53 | O=C(CSc1nnc(COc2ccccc2)n1Cc1ccco1)c1ccc2ccccc2c1 | 10.1%
54 | Fc1cccc(Cc2c(-c3cccc(Cl)c3)nc3ccc(Br)cn23)c1 | 48.3% (active)
55 | O=C1c2cccc3cc(Br)cc(c23)C(=O)N1Nc1ccccc1 | 36.1% (active)
56 | CCc1cccc(C)c1N(C(=O)Cn1c(CO)nc2ccccc21)C(C)COC (centres undefined) | -9.89%
57 | O=C(COc1ccccc1Cl)Nc1ccc(C(=O)c2ccc(C(=O)O)cc2)cc1 | 41.2% (active)
58 | COc1ccc2c(c1)CN1CN(CCc3ccccc3)S(=O)(=O)CC21 (centres undefined) | 3.05%
59 | CN(CCc1ccccc1)C(=O)Cn1nc(-c2ccccc2)ccc1=O | -2.33%
